Only a selection was taken, and hits are over-represented in it overall.
RmlCD inh mix: inhibitors of RmlC and RmlD coupled enzymes | RmlC/RmlD coupled enzyme inhibition, 384-well mixture HTS | 110,000 tested, 0.39% active | inhibition, % at 5.5 µM | AID 1532; in the data active = inhibition above about 30%, passing the limit was not always enough
HIV RNase H inh: inhibitors of HIV-1 reverse transcriptase RNase H | inhibition, % at 10 µM | P04585 | 65,000 tested, 1.9% active | RT-RNase H RNA/DNA duplex cleavage, fluorescence; in the data active = inhibition above about 50%
RmlCD artifact: shows fluorescent artifact in RmlC/RmlD assay, dose-response counter-screen. shares compounds with RmlCD inh mix. RmlC/RmlD assay fluorescence artifact counter-screen. calls only. 360 tested, 96% active; call rule not given here;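 also: compound alone with no enzyme and no substrates present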
Hits are given with their value; – = inactive; · = not tested or not shown; + = active, no number.

SMILES	RmlCD inh mix	HIV RNase H inh	RmlCD artifact
COc1ccc(OCC(=O)Nc2cccc(-c3nc4ccccc4o3)c2)cc1	–	–	·
OC[C@@H](O)[C@@H](O[C@@H]1O[C@H](CO)[C@H](O)[C@H](O)[C@H]1O)[C@H](O)[C@@H](O)CO	–	·	·
CN(C(=O)C1CCOC1)c1nnc(-c2ccncc2)s1 (stereo unspecified)	48.1	–	+
CN(C)c1c2ccccc2nc2c(F)c(F)c(F)c(F)c12	·	·	+
CC(C)(C)NC(=O)CN(C(=O)C1(C)CC(=O)N=C2C=CC=CN21)C1CCCC1 (stereo unspecified)	39	–	+
COc1cc(=O)n(C)c2cc(N(C)C)ccc12	80	–	+
CC12COC3(C(=O)N4CCN(c5ccccn5)CC4)CC1CCC32C (stereo unspecified)	·	–	·
O=C(NCC1CCCO1)c1cc(-c2ccco2)nc2ccccc12 (stereo unspecified)	53.4	–	+
Cc1cnc(-c2nnc(N(C)C(=O)C3CCOC3)s2)cn1 (stereo unspecified)	·	–	·
CCC(=O)N1CCN(CCN=Cc2c(O)n(C3CCCCC3)c(=O)n(C3CCCCC3)c2=O)CC1	·	–	·
Fc1ccccc1-c1nc2c(s1)CCc1onc(-c3ccc(Br)cc3)c1-2	–	·	·
Cc1ccc2c(c1)c1ncnc(N3CCC4(CC3)OCCO4)c1n2C	–	–	·
COc1cc(C(=O)Nc2sc3c(c2C(=O)NCc2ccco2)CCCC3)cc(OC)c1OC	–	·	·
COc1ccc(-c2nnc3sc(COc4ccccc4)nn23)cc1	–	–	·
Cc1ccc(-c2nnn(CC(=O)NCc3ccccc3)n2)c(-n2cnnn2)c1	–	–	·
COc1ccc(Cn2nnnc2C(c2cc3cc(C)ccc3[nH]c2=O)N2CCOCC2)cc1 (stereo unspecified)	–	–	·
COc1ccc2cc3cc(C(=O)NCC4CCCO4)oc3nc2c1 (stereo unspecified)	105	–	+
Cc1nc2c(sc3nc4c(cc32)COC(C)(C)C4)c(=O)o1	41.9	·	+
Cc1cc2oc(=O)c3c(c2cc1OC(=O)c1ccco1)CCCC3	–	–	·
COc1ccc2cc3cc(C(=O)NCCN4CCN(c5ccccc5F)CC4)oc3nc2c1	·	–	–
N#Cc1c(-c2ccco2)cc(-c2ccccn2)nc1N	46.5	–	+
CCO[C@H]1OC(C(=O)O)=C[C@@H](C)[C@@H]1CCCO	–	·	·
Cc1ccc(NC(=O)CCn2cccc2)cc1Cl	–	–	·
C=CCOC(=O)C1=C(C)NC(SCC(=O)NC(=O)OCC)=C(C#N)C1c1cccnc1 (stereo unspecified)	30.3	–	+
CC(C)c1cc(Nc2cccc(O)c2)cc(C(C)C)c1O	–	–	·
SMILES	RmlCD inh mix	HIV RNase H inh	RmlCD artifact
O=C(Nc1ccc(N2CCOCC2)cc1)c1cccc(S(=O)(=O)N2CCC(Cc3ccccc3)CC2)c1	–	·	·
COC(=O)c1ccc(Oc2c(C)oc3c(CN4CCN(C)CC4)c(O)ccc3c2=O)cc1	40	–	+
Cc1cccc(C(=O)N(C)c2nnc(-c3ccncc3)s2)c1	–	–	·
FC(F)(F)c1nnc2ccc(-n3ccnc3)nn12	–	–	·
COC(=O)CSC1=C(C#N)C(c2ccc(C(C)C)cc2)CC(=O)N1 (stereo unspecified)	–	–	·
CC1(C)Cc2ccccc2-c2nc(NCCO)n(-c3ccccc3)c(=O)c21	51	–	+
CNC(=O)c1cc2cc(OC)ccc2oc1=O	–	·	·
Cc1cc(C)cc(OCC(=O)Nc2cccc(C(=O)O)c2)c1	–	·	·
CCc1nnc2sc(-c3ccc(NC(=O)c4ccc5c(c4)OCCO5)cc3)nn12	–	–	·
COc1ccc(CC(=O)Nc2cc(C)ccn2)cc1	–	–	·
COC(=O)Nc1sc2c(c1C(=O)NCc1ccco1)CCC2	–	–	·
COc1ccccc1Oc1c(C)oc2cc(OC(=O)c3ccco3)ccc2c1=O	105.0	–	+
CCOC(=O)CC(=O)CSc1nc2c(cc1C#N)CCC2	79.7	·	+
COCC(=O)N(C)c1nnc(-c2ccccn2)s1	110.6	–	+
CCC1=C[C@H]2CN(C1)Cc1c([nH]c3ccccc13)[C@@](C(=O)OC)(c1cc3c(cc1OC)N(C)[C@H]1[C@@](O)(C(=O)OC)[C@H](OC(C)=O)[C@]4(CC)C=CCN5CC[C@]31[C@@H]54)C2	–	·	·
Cc1cccn2c(=O)c3cc(C(=O)NCCc4ccccc4)c(=N)n(CCCn4ccnc4)c3nc12	38	·	+
c1ccc2sc(N3CCOCC3)nc2c1	–	·	·
Cc1ccc2nc3c(cc(C#N)c(=O)n3-c3nccs3)c(=O)n2c1	107	–	+
CCOC(=O)c1sc(NC(=O)C2CCCO2)c(C(=O)OC)c1C (stereo unspecified)	·	–	·
